Measured values: the supplement of paper PMC10646978
± gives the standard deviation.

Assays:
Conditions in all cases: modulator concentration 10 µM
[1] = tested on: RAW-Dual (murine macrophage reporter line); test: NF-kB reporter (SEAP) activity fold change vs agonist alone; higher = enhanced NF-kB activity
Method in brief: (§1)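 Overnight stimulation with a PRR agonist followed pre-incubation for 1 hour at 37 °C with compound at 10 μM final. This was done in RAW-Dual murine macrophage reporter cells seeded at 50 000 per well in 384-well plates. NF-κB (SEAP, QUANTI-Blue absorbance at 620 nm) and IRF (Lucia luciferase, QUANTI-Luc luminescence) were read from the supernatant. Each reporter's fold change relative to the mean agonist-only control on the same plate was averaged over replicate plates.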

[2] = tested on: RAW-Dual (murine macrophage reporter line); test: IRF reporter (Lucia luciferase) activity fold change vs agonist alone; higher = enhanced IRF activity
Method in brief: as §1

[3] = tested on: RAW-Dual (murine macrophage reporter line); test: viability score (confluency relative to resting cells, overnight) (fraction); higher = more viable, active = viable (0.7 or more)
Method in brief: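 RAW-Dual macrophages in 384-well plates were incubated overnight with compound, final concentration 10 μM. Confluency images from IncuCyte were processed in IncuCyte software into two masks covering all imaged wells. The viability score is each well's confluency relative to resting cells, and a compound met the cutoff when both masks exceeded 70% of resting cells.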

[4] = agonist: CpG ODN 1826 0.5 ug/mL

Compound | NF-kB reporter [1, 4] | NF-kB reporter ([1]; agonist: LPS 0.1 ug/mL) | NF-kB reporter ([1]; agonist: MPLA […]) | IRF reporter ([2]; agonist: 3'3'-cGAMP 10 ug/mL) | IRF reporter ([2]; agonist: LPS 0.1 ug/mL) | IRF reporter ([2]; agonist: MPLA […]) | viability score [3]
Cn1c(=O)cc(N2CCC[C@@H](N)C2)n(Cc2cc(F)ccc2C#N)c1=O | 0.989 ± 0.074 | 1.02 ± 0.055 | 1.02 ± 0.044 | 0.225 ± 0.013 | 0.971 ± 0.061 | 0.886 ± 0.082 | 1 (active)
NC(=O)CC[C@@H](N)C(=O)O | 1.16 ± 0.31 | 1.05 ± 0.059 | 0.953 ± 0.068 | 0.946 ± 0.046 | 1.37 ± 0.2 | 1.23 ± 0.17 | 1.01 (active)
O=S(=O)(Nc1cccc2cccnc12)c1ccccc1 | 0.961 ± 0.13 | 0.597 ± 0.097 | 0.659 ± 0.053 | 1.04 ± 0.081 | 5.63 ± 1 | 1.32 ± 0.29 | 0.745 (active)
COc1cc(C=Cc2nc3ccccc3nc2O)cc(OC)c1 | 1.06 ± 0.054 | 1.06 ± 0.099 | 1.09 ± 0.074 | 0.565 ± 0.029 | 0.834 ± 0.087 | 1.08 ± 0.29 | 0.872 (active)
CCOc1ccc(Nc2oc(-c3ccc(COc4ccc(C)cc4)o3)nc2C#N)cc1 | 1.03 ± 0.082 | 0.717 ± 0.089 | 1.04 ± 0.099 | 0.998 ± 0.035 | 1.41 ± 0.24 | 1.67 ± 0.41 | 0.832 (active)
CN1C(C(=O)Nc2ccccn2)=C(O)c2ccccc2S1(=O)=O | 0.654 ± 0.063 | 0.901 ± 0.047 | 1.11 ± 0.097 | 0.943 ± 0.056 | 1.25 ± 0.077 | 1.35 ± 0.11 | 1.02 (active)
CCC[C@@H]1C[C@@H](C(=O)N[C@@H]([C@H]2O[C@H](SC)[C@H](OP(=O)(O)O)[C@@H](O)[C@H]2O)[C@H](C)Cl)N(C)C1 | 0.953 ± 0.08 | 0.954 ± 0.059 | 0.952 ± 0.043 | 0.972 ± 0.073 | 1.01 ± 0.09 | 1.15 ± 0.092 | 1 (active)
Cl.Cn1c(=N)n(CC(O)c2ccco2)c2ccccc21 (stereo unspecified) | 1.05 ± 0.061 | 1.09 ± 0.077 | 0.969 ± 0.069 | 1.22 ± 0.04 | 1.46 ± 0.21 | 1.3 ± 0.18 | 0.992 (active)
OCCN1CCN(CCCN2c3ccccc3Sc3ccc(Cl)cc32)CC1 | 1.21 ± 0.051 | 0.614 ± 0.069 | 0.894 ± 0.077 | 3.18 ± 0.17 | 1.32 ± 0.18 | 1.49 ± 0.42 | 0.907 (active)
CCCCCn1c(=O)[nH]c2cc(C(=O)N3CCN(C(=O)OCC)CC3)ccc2c1=O | 1.12 ± 0.065 | 1.09 ± 0.068 | 1.02 ± 0.069 | 1.01 ± 0.035 | 1.45 ± 0.11 | 1.24 ± 0.14 | 0.974 (active)
CCC(=O)Nc1ccc(NC(=O)c2ccco2)c(OC)c1 | 0.828 ± 0.065 | 0.831 ± 0.11 | 1.08 ± 0.12 | 0.934 ± 0.044 | 1.32 ± 0.11 | 1.42 ± 0.18 | 1.01 (active)
O=c1[nH]cnc2scc(-c3ccc(Br)cc3)c12 | 0.924 ± 0.067 | 1.08 ± 0.073 | 1.03 ± 0.061 | 1.14 ± 0.042 | 1.65 ± 0.13 | 1.29 ± 0.16 | 0.975 (active)
Cc1cc(C)nc(NC#N)n1 | 0.919 ± 0.072 | 0.966 ± 0.11 | 0.971 ± 0.061 | 0.776 ± 0.1 | 1.02 ± 0.13 | 1.18 ± 0.2 | 0.998 (active)
